One experiment concerns the target Albumin (Bos taurus) (UniProt P02769). The experiment can be described thus: bovine serum albumin binders on microarray, profiling panel, artefact control for SMM control protein annotation, biochemical, small-molecule microarray, Alexa647 label, 635/667 nm fluorescence (AID 1118).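 Note: score merges 667 nm emission intensity and signal-to-noise per printed compound spot.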 As to conditions: BSA-A647 binding, fluorescence 635 nm, higher = more signal.
A short description of experiment [1]: small-molecule microarray binders of probe aXIP, primary screen, biochemical, NeuroSMM set, 635/667 nm fluorescence (AID 1119).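 Note: probe is the protein aXip251-270 applied at 1 µg/mL to compound-printed slides; binding of probe to printed compounds measured as 667 nm fluorescence plus signal to noise.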 The settings on record: higher = more signal, called active from +8 up or from −8 down.
Experiment [2] can be described thus: small-molecule binders of probe aNOTCH3, primary screen, biochemical, small-molecule microarray, 635/667 nm fluorescence (AID 1120).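 Note: probe is a biotin-tagged antibody raised against NOTCH3 rather than NOTCH3 protein; score merges spot fluorescence near 667 nm with spot signal to noise.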 The settings on record: higher = more signal.
Experiment [3] in a line: small-molecule binders of probe aNOTCH2, primary screen, biochemical, small-molecule microarray, 635/667 nm fluorescence (AID 1121).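 Note: score merges feature fluorescence read at 667 nm with its signal to noise.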 The settings on record: higher = more signal.
Experiment [4] addresses Carbonic anhydrase 2 (Homo sapiens) (UniProt P00918). The experiment can be described thus: CAII small-molecule binders, profiling panel, biochemical, small-molecule microarray, Alexa647-labelled CAII (AID 1122). The settings on record: CAII-A647 binding fluorescence, higher = more signal.
Experiment [5] in a line: COS7 lysate on small-molecule microarray, probe aHis, 635 nm (AID 1123).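 Note: z-score combines 667nm fluorescence intensity with signal-to-noise per printed compound spot.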 As to conditions: COS7 cell lysate, fluorescence, higher = more signal.
A short description of experiment [6]: compound binding in COS7 lysate, probe aLAP1, primary screen, cell lysate, small-molecule microarray (AID 1124).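 Note: lysate comes from COS7 cells expressing LAP1 and is applied at 0.3 µg/mL; score merges spot fluorescence near 667 nm with signal-to-noise over triplicate slides.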 The settings on record: probe aLAP1, fluorescence, higher = more signal.
For the next experiment, the system named is Sam68 (KHDRBS1). Put plainly: Sam68 small-molecule binders, primary screen, biochemical, small-molecule microarray, 635 nm fluorescence (AID 1125).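 Note: score merges 667 nm channel intensity with signal to noise over triplicate slides.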 As to conditions: small-molecule microarray binding, higher = more signal.
Experiment [7] has as its system Chordin-like protein 2 (CHRDL2). The experiment can be described thus: CHRDL2 small-molecule binders, primary screen, biochemical, small-molecule microarray, 635 nm fluorescence (AID 1126).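 Note: printed compound slides probed with Chrdl2 protein at 4 µg/mL for 1 h at 4 C; score merges 667 nm emission intensity with signal to noise over three replicate slides.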 The settings on record: small-molecule microarray binding, fluorescence 635 nm; higher = more signal.
For experiment [8], the target named is Concanavalin-A (Canavalia ensiformis) (UniProt P02866). Put plainly: ConA small-molecule binders, primary screen, artefact control for SMM control protein annotation, biochemical, small-molecule microarray, Alexa647 label, 635 nm (AID 1127).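 Note: z combines 667 nm emission intensity with signal-to-noise across three replicate slides.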 The settings on record: ConA-A647 binding fluorescence, higher = more signal.
Experiment [9] in a line: anti-His antibody binders, primary screen, artefact control for SMM control protein annotation, biochemical, small-molecule microarray, 635 nm fluorescence (AID 1128).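 Note: score merges feature fluorescence with signal-to-noise for each printed compound spot.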 The settings on record: anti-His Alexa647 antibody binding, higher = more signal.
Experiment [10] relates to Human papillomavirus type 1a E7 protein (residues 1-88). Put plainly: HPV1a E7 small-molecule binders, primary screen, biochemical, small-molecule microarray, residues 1-88, 635 nm (AID 1129). The settings on record: small-molecule microarray binding, fluorescence 635 nm; higher = more signal.
Experiment [11] has as its target Focal adhesion kinase 1 (Homo sapiens) (UniProt Q05397). Put plainly: small-molecule microarray binders of FAK, primary screen, biochemical, 635/667 nm fluorescence, BSA, DTT (AID 1130).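 Note: composite of spot emission at 667 nm and signal to noise over triplicate slides.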 The settings on record: PTK2 binding, 635 nm fluorescence, higher = more signal.
For experiment [12], the system named is Fibrinogen (Alexa647-labelled). Put plainly: fibrinogen binders on compound microarrays, profiling panel, artefact control for SMM control-protein annotation, biochemical, small-molecule microarray, 635/667 nm fluorescence (AID 1131).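 Note: z-score merges 667 nm fluorescence with per-spot signal-to-noise over triplicate slides.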 The settings on record: fibrinogen-A647 binding fluorescence, higher = more signal.
Experiment [13] deals with Follistatin (Homo sapiens) (UniProt P19883). Put plainly: follistatin binders on small-molecule microarrays, primary screen, biochemical, small-molecule microarray, 635/667 nm fluorescence (AID 1132). The settings on record: FST binding, 635 nm fluorescence, higher = more signal.
The target of experiment [14] is Fibroblast growth factor 2 (Homo sapiens) (UniProt P09038). Put plainly: FGF2 binders on small-molecule microarrays, primary screen, biochemical, small-molecule microarray, 635/667 nm fluorescence (AID 1133). The settings on record: small-molecule microarray binding, FGF2, fluorescence 635/667; higher = more signal.
Experiment [15] is described as follows: mitochondrial membrane potential change in A549 cells, profiling panel, cell-based, JC-1 fluorescence, basal, 24 h, 100 nL (AID 1138).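 Note: A549 lung adenocarcinoma cells under basal conditions with no added stimulus; test concentration not given here.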 As to conditions: higher = more signal.
For a further experiment, the system named is Lefty1. The experiment can be described thus: Lefty1 binders on small-molecule microarrays, primary screen, biochemical, small-molecule microarray, 635/667 nm fluorescence (AID 1139). The settings on record: small-molecule microarray binding, fluorescence 635/667; higher = more signal.
Experiment [16] deals with wheat germ agglutinin (Triticum aestivum), Alexa647-labelled. The experiment can be described thus: wheat germ agglutinin binders on compound microarrays, profiling panel, artefact control for SMM control-protein annotation, biochemical, small-molecule microarray, 635/667 nm fluorescence (AID 1140).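 Note: score merges 667 nm feature emission with signal to noise over triplicate slides.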 The settings on record: WGA-A647 binding, 635 nm fluorescence, higher = more signal.

Experiment [17] deals with Luciferin 4-monooxygenase (Photinus pyralis) (UniProt P08659). The experiment can be described thus: firefly luciferase enzyme inhibitors, primary screen, biochemical, luminescence, purified enzyme, 2006 set (AID 1141).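 Note: cell-free assay with purified firefly luciferase at 100 ng per well in PBS; test concentration not given here.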 The settings on record: SteadyGlo luminescence, 30 min, higher = more signal, called active from +8 up or from −8 down.

The source made the active and inactive calls.

From PubChem BioAssay come the findings set out here.

Chain of Concanavalin-A (Canavalia ensiformis) (P02866 whole entry, looked up): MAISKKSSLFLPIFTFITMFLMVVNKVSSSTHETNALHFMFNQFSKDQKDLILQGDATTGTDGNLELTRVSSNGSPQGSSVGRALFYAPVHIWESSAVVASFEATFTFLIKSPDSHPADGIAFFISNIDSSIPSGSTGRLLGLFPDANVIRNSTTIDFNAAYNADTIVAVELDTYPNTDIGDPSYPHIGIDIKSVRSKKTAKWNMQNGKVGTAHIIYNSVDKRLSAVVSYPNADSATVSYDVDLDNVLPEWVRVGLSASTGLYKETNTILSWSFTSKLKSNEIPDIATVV
Chain of Luciferin 4-monooxygenase (Photinus pyralis) (P08659 whole entry, looked up): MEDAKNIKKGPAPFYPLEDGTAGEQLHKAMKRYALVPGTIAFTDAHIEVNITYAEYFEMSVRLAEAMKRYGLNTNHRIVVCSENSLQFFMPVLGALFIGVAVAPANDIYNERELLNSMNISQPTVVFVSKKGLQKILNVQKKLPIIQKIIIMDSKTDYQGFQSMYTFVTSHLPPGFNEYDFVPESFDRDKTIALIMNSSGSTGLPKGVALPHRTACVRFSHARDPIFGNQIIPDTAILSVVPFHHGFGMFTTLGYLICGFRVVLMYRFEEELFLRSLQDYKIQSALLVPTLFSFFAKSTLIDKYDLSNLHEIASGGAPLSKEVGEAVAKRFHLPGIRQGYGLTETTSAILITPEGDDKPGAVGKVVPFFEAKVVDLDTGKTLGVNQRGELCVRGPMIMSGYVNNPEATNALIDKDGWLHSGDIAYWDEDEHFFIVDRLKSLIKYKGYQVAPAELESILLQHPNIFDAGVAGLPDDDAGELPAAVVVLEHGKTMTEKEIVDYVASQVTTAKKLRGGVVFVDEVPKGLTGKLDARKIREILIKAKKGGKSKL
Chain of Follistatin (Homo sapiens) (P19883 whole entry, looked up): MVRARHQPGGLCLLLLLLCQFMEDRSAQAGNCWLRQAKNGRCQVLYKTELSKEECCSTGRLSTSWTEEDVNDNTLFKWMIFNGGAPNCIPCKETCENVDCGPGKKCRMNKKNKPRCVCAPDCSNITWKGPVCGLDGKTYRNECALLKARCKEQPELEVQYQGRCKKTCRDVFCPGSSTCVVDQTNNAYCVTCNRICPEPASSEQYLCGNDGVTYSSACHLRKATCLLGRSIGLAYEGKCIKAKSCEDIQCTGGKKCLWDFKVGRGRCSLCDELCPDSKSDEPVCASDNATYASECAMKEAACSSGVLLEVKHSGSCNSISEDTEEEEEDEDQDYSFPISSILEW
Chain of Albumin (Bos taurus) (P02769 whole entry, looked up): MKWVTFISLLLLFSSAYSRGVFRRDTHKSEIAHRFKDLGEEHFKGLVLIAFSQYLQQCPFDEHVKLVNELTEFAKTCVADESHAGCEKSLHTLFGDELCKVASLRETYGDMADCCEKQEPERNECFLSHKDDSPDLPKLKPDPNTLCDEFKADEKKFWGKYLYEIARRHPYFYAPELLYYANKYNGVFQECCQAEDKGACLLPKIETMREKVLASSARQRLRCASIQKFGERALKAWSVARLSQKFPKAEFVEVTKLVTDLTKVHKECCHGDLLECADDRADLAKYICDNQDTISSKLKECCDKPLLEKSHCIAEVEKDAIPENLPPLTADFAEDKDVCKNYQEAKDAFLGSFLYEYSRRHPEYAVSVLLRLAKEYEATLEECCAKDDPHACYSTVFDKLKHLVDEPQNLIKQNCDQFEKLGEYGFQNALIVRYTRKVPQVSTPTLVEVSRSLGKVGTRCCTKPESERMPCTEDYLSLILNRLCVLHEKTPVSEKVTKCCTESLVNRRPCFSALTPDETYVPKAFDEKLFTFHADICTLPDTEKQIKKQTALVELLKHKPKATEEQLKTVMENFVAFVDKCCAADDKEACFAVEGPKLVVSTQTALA
Chain of Focal adhesion kinase 1 (Homo sapiens) (Q05397 whole entry, looked up): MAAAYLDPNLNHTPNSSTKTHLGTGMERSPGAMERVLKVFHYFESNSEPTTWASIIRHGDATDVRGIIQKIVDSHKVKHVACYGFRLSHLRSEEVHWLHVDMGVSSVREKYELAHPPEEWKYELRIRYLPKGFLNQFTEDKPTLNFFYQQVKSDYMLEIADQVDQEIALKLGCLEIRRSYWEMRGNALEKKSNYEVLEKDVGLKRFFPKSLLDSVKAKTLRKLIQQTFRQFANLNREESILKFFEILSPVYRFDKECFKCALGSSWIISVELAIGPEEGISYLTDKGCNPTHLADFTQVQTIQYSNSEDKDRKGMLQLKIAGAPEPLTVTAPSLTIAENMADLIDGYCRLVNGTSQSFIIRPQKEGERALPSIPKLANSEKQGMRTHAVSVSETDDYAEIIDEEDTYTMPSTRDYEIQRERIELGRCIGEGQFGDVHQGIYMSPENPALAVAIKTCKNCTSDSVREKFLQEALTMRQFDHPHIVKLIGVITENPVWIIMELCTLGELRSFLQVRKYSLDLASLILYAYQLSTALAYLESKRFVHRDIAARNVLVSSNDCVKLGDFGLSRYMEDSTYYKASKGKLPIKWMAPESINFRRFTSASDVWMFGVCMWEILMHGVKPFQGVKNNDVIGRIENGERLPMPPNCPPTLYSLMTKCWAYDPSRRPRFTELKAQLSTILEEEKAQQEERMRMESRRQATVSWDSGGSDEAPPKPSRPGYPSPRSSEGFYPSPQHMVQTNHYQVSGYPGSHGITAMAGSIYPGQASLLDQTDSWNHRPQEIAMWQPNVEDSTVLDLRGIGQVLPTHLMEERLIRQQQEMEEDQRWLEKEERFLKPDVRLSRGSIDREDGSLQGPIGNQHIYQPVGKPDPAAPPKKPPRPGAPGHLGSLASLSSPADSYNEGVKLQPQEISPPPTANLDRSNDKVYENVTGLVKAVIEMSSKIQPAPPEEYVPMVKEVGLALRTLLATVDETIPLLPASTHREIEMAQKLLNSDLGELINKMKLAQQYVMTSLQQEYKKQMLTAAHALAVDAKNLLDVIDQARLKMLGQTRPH
Chain of Fibroblast growth factor 2 (Homo sapiens) (P09038 whole entry, looked up): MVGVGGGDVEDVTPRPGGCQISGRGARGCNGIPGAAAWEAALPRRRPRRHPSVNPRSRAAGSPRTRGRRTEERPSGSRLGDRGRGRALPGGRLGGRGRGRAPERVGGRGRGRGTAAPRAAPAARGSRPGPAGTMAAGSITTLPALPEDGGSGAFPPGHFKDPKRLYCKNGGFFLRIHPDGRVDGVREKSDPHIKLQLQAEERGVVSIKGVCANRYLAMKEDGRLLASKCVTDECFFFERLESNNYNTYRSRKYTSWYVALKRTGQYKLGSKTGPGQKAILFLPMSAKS

With `CN1C(=O)C2C=CC(C(O)C(c3ccccc3)c3ccccc3)N(NC(=O)OC(C)(C)C)C2C1=O` (stereo not given), the composite z-score in the experiment with Albumin (Bos taurus) stood at 1.03; in experiment [2] it was 0.687; in [3] it was 0.498; in experiment [4], 0.793; in [5], 3.42; in experiment [6], 1. The composite z-score in the experiment on Sam68 (KHDRBS1) worked out at 1.33; in [7] it was 0.0789; in experiment [8], 1.19; in experiment [9], 1.88; in [10] it was 1.18; in experiment [11], 0.666. In addition, the composite z-score in [12] was 0.973; in experiment [13] it was 1.03; in experiment [14], 0.0319; with Lefty1 it was 0.895; in experiment [16] it was 1.09. In [1], the composite Z-score was 1.84 (inactive). Moreover, the z-score is -0.0852 in experiment [15] and -0.0519 (inactive) in experiment [17].

Consider `CCOC(=O)CCN1C(=O)[C@H]2[C@H]3[C@H](O)[C@H](O)CC(=NNC(=O)OCc4ccc(OC)cc4)[C@@H]3CC[C@H]2C1=O`, for which the composite z-score with Albumin (Bos taurus) is 0.0708; in experiment [2], -0.153; in experiment [3], -0.104; in [4], 0.244; in [5], 1.31; in [6], -0.239. Besides, the composite z-score is 0.427 in the experiment on Sam68 (KHDRBS1); 0.388 in [7]; 1.09 in experiment [8]; -0.0498 in experiment [9]; 0.842 in experiment [10]; 0.215 in experiment [11]. In addition, the composite z-score in experiment [12] was found to be 0.367; in experiment [13], 0.541; in experiment [14], 0.474; with Lefty1, 0.833; in experiment [16] it was 0.985. Besides, the composite Z-score in experiment [1] was 0.101 (inactive). Moreover, the z-score in [15] was 0.385; in experiment [17], 0.666 (inactive).

As for `COCCOC(=O)N1C(=O)[C@@]2(c3cc(C#CCNC(N)=O)ccc31)[C@H](c1ccc(O)cc1)N1[C@H](c3ccccc3)[C@H](c3ccccc3)OC(=O)[C@H]1[C@@H]2C(=O)N1CCCCCCC1`, the composite z-score with Albumin (Bos taurus) is -0.466; in experiment [2] it was 0.207; in experiment [3], -0.108; in experiment [4], 0.244; in experiment [5] it was 0.734; in experiment [6], 0.382. Further, the composite z-score is 1.3 with Sam68 (KHDRBS1); 1.15 in [7]; 0.615 in experiment [8]; 0.127 in experiment [9]; 0.857 in experiment [10]; 0.14 in experiment [11]. The composite z-score stood at 0.606 in [12]; 1.3 in [13]; 1.5 in experiment [14]; 1.05 in the experiment on Lefty1; 0.566 in experiment [16]. Further, the composite Z-score in [1] was -0.624 (inactive). Also, the z-score in experiment [15] was -1.18; in experiment [17] it was 0.629 (inactive).

On to `CC(C)=C1C(=O)C(c2ccccc2)=C2CN3C(=O)N(CCc4ccccc4)C(=O)[C@]3(Cc3ccc(F)cc3)[C@H]21`, for which the composite z-score stood at 0.697 with Albumin (Bos taurus); 0.186 in experiment [2]; 0.148 in experiment [3]; 0.306 in experiment [4]; 1.04 in experiment [5]; 0.34 in experiment [6]. The composite z-score with Sam68 (KHDRBS1) was 0.639; in experiment [7], -2.22; in [8], -1.05; in experiment [9], 1.59; in [10] it was -0.205; in experiment [11], -0.0639. Moreover, the composite z-score is -1.43 in [12]; -0.968 in [13]; -0.412 in [14]; -1.2 with Lefty1; 0.338 in experiment [16]. Further, the composite Z-score in [1] was 1.87 (inactive). Further, the z-score in [15] is 1.27; in experiment [17], 0.98 (inactive).

In the case of `CC(C)[C@H](NC(=O)OC(C)(C)C)[C@@H](O)CC(=O)OC(C)(C)C`, the composite z-score is -0.493 with Albumin (Bos taurus); -0.235 in [2]; -0.144 in [3]; -0.602 in experiment [4]; -0.361 in [5]; -0.202 in [6]. Also, the composite z-score with Sam68 (KHDRBS1) is -1.73; in experiment [7], -0.646; in experiment [8] it was -0.744; in experiment [9], -0.105; in experiment [10], -1.47; in experiment [11], -0.563. For the same molecule, the composite z-score is -0.808 in experiment [12]; -0.275 in [13]; -0.394 in experiment [14]; 0.123 in the experiment with Lefty1; -0.339 in [16]. Further, the composite Z-score in experiment [1] was 0.0831 (inactive). For the same molecule, the z-score in experiment [15] was -1.25; in experiment [17], -0.0331 (inactive).

Regarding `CO[C@H]1COC(=O)[C@H](C)NC(=O)[C@@H](C)COC(=O)CC=C[C@@H]1C`, the composite z-score with Albumin (Bos taurus) is -0.331; in [2] it was -0.0391; in experiment [3], -0.192; in experiment [4], -0.336; in [5] it was -0.851; in experiment [6], -0.0193. For the same molecule, the composite z-score was 0.41 with Sam68 (KHDRBS1); 0.858 in experiment [7]; 0.303 in [8]; -0.133 in [9]; -0.0179 in experiment [10]; -0.274 in experiment [11]. For the same molecule, the composite z-score in [12] was -0.177; in experiment [13], 0.598; in experiment [14] it was 1.34; with Lefty1, 0.572; in experiment [16], -0.114. Also, in [1], the composite Z-score was 0.0462 (inactive). The z-score in experiment [15] is -0.855; in [17], 0.514 (inactive).
